# Measured values reported in PubChem BioAssay.
# Target: Tumor necrosis factor receptor superfamily member 10B (Homo sapiens) (UniProt O14763)
# Assay: compound enhancement of TRAIL-induced cell killing – NB7 cells plus caspase-8, luminescence, panel, dose response (AID 652002)
# Conditions: NB7 neuroblastoma +caspase-8, TRAIL sensitization, luminescence viability, NB7+Caspase-8, with TRAIL, run 1; at 12.5 µM (top of the series)
# Sequence of Tumor necrosis factor receptor superfamily member 10B (Homo sapiens) (O14763 whole entry, looked up): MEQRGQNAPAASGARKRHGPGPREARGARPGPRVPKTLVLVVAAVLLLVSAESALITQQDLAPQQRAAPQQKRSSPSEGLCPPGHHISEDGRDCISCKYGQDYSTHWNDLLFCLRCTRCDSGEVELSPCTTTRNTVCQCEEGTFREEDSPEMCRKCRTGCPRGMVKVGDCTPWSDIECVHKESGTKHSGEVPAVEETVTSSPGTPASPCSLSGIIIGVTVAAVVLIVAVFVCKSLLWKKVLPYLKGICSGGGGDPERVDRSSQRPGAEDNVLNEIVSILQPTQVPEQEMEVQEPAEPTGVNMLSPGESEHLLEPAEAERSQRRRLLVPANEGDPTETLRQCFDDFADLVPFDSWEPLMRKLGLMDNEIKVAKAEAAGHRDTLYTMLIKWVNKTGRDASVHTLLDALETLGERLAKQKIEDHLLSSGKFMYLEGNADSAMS
row,Compound,"activity, % sensitization"
1,CCOC(=O)[C@]12Cc3cc4ccccc4cc3[C@H]1N(Cc1ccccc1)C(=O)c1ccccc12,18.4%
2,CCOC(=O)[C@]12Cc3cc4ccccc4cc3[C@H]1N(Cc1ccccc1)C(=O)c1cc(OC)ccc12,23.8%
3,CC(C)CCn1c(=O)c(C(=O)Nc2ccccc2S(N)(=O)=O)c(O)c2ccccc21,-2.11%
4,CCCC1(CCC)C(=O)NC(=NCc2ccccc2)NC1=O,-11.1%

# Target: Tumor necrosis factor receptor superfamily member 10B (Homo sapiens) (UniProt O14763)
# Assay: as above
# Conditions: NB7 neuroblastoma +caspase-8, TRAIL sensitization, luminescence viability, NB7+Caspase-8, with TRAIL, run 2; at 12.5 µM (top of the series)
row,Compound,"activity, % sensitization"
1,CCOC(=O)[C@]12Cc3cc4ccccc4cc3[C@H]1N(Cc1ccccc1)C(=O)c1ccccc12,31.7%
2,CCOC(=O)[C@]12Cc3cc4ccccc4cc3[C@H]1N(Cc1ccccc1)C(=O)c1cc(OC)ccc12,23.6%
3,CC(C)CCn1c(=O)c(C(=O)Nc2ccccc2S(N)(=O)=O)c(O)c2ccccc21,-8.54%
4,CCCC1(CCC)C(=O)NC(=NCc2ccccc2)NC1=O,5.29%
